Most compounds without a hit are left out; they make up all but 21% or so of the library.
CHX counter: counter-screen for Shiga toxin inhibitors: cycloheximide protein synthesis inhibition | cell reporter, cycloheximide protein synthesis inhibition counterscreen | max response, % | 300,000 tested, 12% active; in the data active = max response mostly above about 13%, no sharp cut-off; inactive = mostly below about 14%; note: read at 38.3 µM for the half of the compounds with a filed dose
HCV inh: inhibitors of hepatitis C virus infection. Huh7.5.1 HCVcc-Cre infection, luciferase reporter, 44 h. Potency, µM (titrated, usually from 41.8 µM), most hits filed as inhibitors. 340,000 tested, 3.4% active. AID 651820
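Luciferase read-out (15 sec integration) after a 15 min room-temperature substrate step quantifies HCVcc-Cre infection. Cells, 1,000 per well, had compound added 4 h post-plating, then virus at ~0.5 moi, and were cultured 44 h.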
Pf growth 96h: P. falciparum growth inhibition at 96 hour, primary screen for plastid delayed-death inhibitors | P. falciparum luciferase reporter growth, 96 h | Potency, µM (series often up to 28.7 µM), usual class: inhibitors | 320,000 tested, 6.9% active | AID 504834
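Two parasite generations (96 h, 37 C, 5% CO2) of compound exposure in infected erythrocytes (0.05% parasitemia, 2% hematocrit). Luciferase-reporter P. falciparum; decreased luminescence indicates inhibited growth, aimed at apicoplast-acting delayed death.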
Pf growth 48h: inhibits P. falciparum growth in the first generation, 48 h; P. falciparum luciferase growth in erythrocytes, 48 h; Potency, µM (top dose mostly 28.7 µM), most hits filed as inhibitors; 310,000 tested, 5.9% active; AID 504832
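First compound was added to culture medium, then infected red cells at 0.1% parasitemia and 2% hematocrit (final). After incubation at 37 C under 5% CO2, luciferase detection reagent was dispensed and light output recorded.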
Shiga toxin inh: blocks Shiga toxin action in Vero cells; Vero cells, Shiga toxin protein synthesis inhibition reporter; inhibition, % at 38.7 µM; 290,000 tested, 9.2% active; in the data active = inhibition mostly above about 28%, no sharp cut-off; inactive = mostly below about 43%
AMA1-RON2 inh: inhibitors of Plasmodium falciparum AMA1-RON2 interaction | AlphaScreen AMA1-biotinylated RON2 peptide binding | 360,000 tested, 0.2% active | AID 720542 | Potency, µM (highest dose often 58.2 µM), actives largely listed as inhibitors; note: nearly all actives have a fitted effect of over 45% in size
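AMA1 (3D7) with his tag at 25 nM final met compounds first, then biotinylated RON2 peptide at 25 nM; detection used donor plus acceptor beads, 10 µg/mL apiece, read by AlphaScreen after 30 min at room temperature.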
Of the large screens only hits and unclear results are named; the others gave an inactive call. Unless noted, calls come from the whole dose curve; as a rule, active = well fitted curve in the direction sought with a large enough effect; inconclusive = small, poorly fitted or top-dose-only effect, or another doubt; inactive = no such curve, though single readings can be large; an effect the other way counts as inactive or inconclusive.

CS(=O)c1ccccc1-c1nc(-c2ccc(Cl)cc2)no1 (centres undefined)	CHX counter 48, HCV inh inconclusive, Shiga toxin inh 66
Cc1ccc(-c2cc(N)n(-c3ccc(F)cc3)n2)cc1	CHX counter 49, Shiga toxin inh 67
O=C(C[n+]1ccc2ccccc2c1)c1ccccc1	CHX counter 20.4, Pf growth 96h 9.28µM, Pf growth 48h inconclusive
C=CCc1ccc(OCc2ccc(C(=O)Nc3ccc(NC(C)=O)cc3)o2)c(OC)c1	CHX counter 47, HCV inh inconclusive, Pf growth 96h inconclusive, Shiga toxin inh 136
Cc1noc(C)c1C(=O)N1CCC1(C)C(=O)NS(=O)(=O)c1cccc(F)c1 (centres undefined)	none (no result: CHX counter, HCV inh, Pf growth 96h, Pf growth 48h, Shiga toxin inh)
O=C(Nc1ccc(N2CCOCC2)cc1)c1cnsn1	none
O=C(N/N=C/c1ccccc1)c1cccc2ccccc12	none (no result: CHX counter, Pf growth 96h, Pf growth 48h, Shiga toxin inh)
O=C(NC(=S)Nc1ccc(S(=O)(=O)Nc2nccs2)cc1)c1ccccc1	Pf growth 96h 13µM
COc1ccc(NC(=O)Nc2nnc(-c3cccs3)s2)cc1	CHX counter 25, Shiga toxin inh 61
CC(C)CCNc1nc(N)c([N+](=O)[O-])c(NC2CCCCC2)n1	Pf growth 96h inconclusive
[Hg+][c]1ccccc1	Pf growth 96h 3.4µM, Pf growth 48h 4.8µM (no result: CHX counter, HCV inh, Shiga toxin inh, AMA1-RON2 inh)
CC1(c2ccccc2)CC(C)(C)N(C(N)=O)c2ccccc21 (centres undefined)	HCV inh inconclusive, Pf growth 96h inconclusive
O=P(O)(c1ccccc1)c1ccccc1O	Pf growth 96h 12µM
Cc1cc(CN(C)C(=O)c2cc(COc3ccc(F)cc3Cl)on2)n[nH]1	CHX counter 33.0, Shiga toxin inh 117.5
Cc1ccc(-n2nc3c(c2NC(=O)c2ccc4c(c2)OCO4)CS(=O)(=O)C3)cc1C	Pf growth 96h inconclusive (no result: HCV inh)
CSc1nnc(C(C)(C)C)c(=O)n1/N=C/c1ccccc1	Pf growth 48h inconclusive
CCOC(=O)N1CCN(C(=O)CC(C(=O)N2CCc3ccccc32)n2ccnc2)CC1 (centres undefined)	Pf growth 48h 0.033µM
COc1cc(C2Nc3ccc4ccccc4c3C3=C2C(=O)CC(C)(C)C3)ccc1OC(C)C(=O)O (centres undefined)	Pf growth 96h inconclusive, Pf growth 48h 1.7µM
CC1(C(=O)NS(=O)(=O)c2ccccc2Cl)CCN1C(=O)CCC1CCCC1 (centres undefined)	none (no result: CHX counter, HCV inh, Pf growth 96h, Pf growth 48h, Shiga toxin inh)
Cc1onc(-c2ccccc2Cl)c1C(=O)Nc1ccc(-c2nnc3n2CCCCC3)cc1	Pf growth 48h 9.28µM (no result: Pf growth 96h)
N=c1c2c(-c3ccccc3)c(-c3ccccc3)n(Cc3ccco3)c2ncn1CCO	HCV inh 13µM, Pf growth 48h inconclusive
C=C(C)C1CCC(C)C(OC(C)=O)C1 (centres undefined)	none (no result: HCV inh, Pf growth 96h, Pf growth 48h, AMA1-RON2 inh)
CC(=O)c1c(C)[nH]c(C(=O)NCCN2CCC(C)CC2)c1C	Pf growth 96h 12µM
C/C(=N/NC(=O)CNC(=O)COc1ccccc1)c1ccc(Cl)cc1	none
CC(C)=CC(=O)N1CCC(N2CCC(C(=O)N3CCOCC3)CC2)CC1	none
COc1ccccc1N1CCN(C(=O)CCCCCn2c(=O)[nH]c3ccsc3c2=O)CC1	Pf growth 48h 13.1µM
O=C(COC(=O)c1ccc(S(=O)(=O)N2CCCCC2)cc1)Nc1ccccc1Cl	none (no result: CHX counter, Shiga toxin inh)
CC(C)CCNC(=S)Nc1ccc([N+](=O)[O-])cc1	CHX counter 30, HCV inh inconclusive, Pf growth 48h inconclusive
CC1(C)CC(NC(=O)COc2ccc(Br)cc2Cl)CC(C)(C)N1	HCV inh 25.1µM
CCOc1ccc(NC(=O)C23CC4CC(C2)CC(c2ccccc2)(C4)C3)cc1	HCV inh inconclusive, Pf growth 96h 1.85µM, Pf growth 48h inconclusive
Cc1ccc(SCCC(=O)N/N=C/c2ccccc2O)cc1	HCV inh inconclusive, Pf growth 96h inconclusive, Pf growth 48h 15µM
CN(C)Cc1ccccc1-c1cccc2nccn12	none (no result: CHX counter, HCV inh, Pf growth 96h, Pf growth 48h, Shiga toxin inh)
C#Cc1ccc([C@@H]2C=C(C(=O)OCC=C)O[C@H](OCc3ccc(CO)cc3)C2)cc1	CHX counter 31, HCV inh inconclusive, Pf growth 96h inconclusive, Pf growth 48h inconclusive, Shiga toxin inh 23
CCOC(=O)CCCNC(=O)CCNC(=O)c1ccc(OC)cc1	none
COc1ccc(OC)c(S(=O)(=O)NCC(c2ccc3c(c2)OCO3)N2CCOCC2)c1 (centres undefined)	Pf growth 48h inconclusive (no result: CHX counter, Shiga toxin inh)
COc1ccc(N2CCN(C(=O)CN(c3ccc(OC)cc3)S(=O)(=O)c3ccccc3)CC2)cc1	HCV inh inconclusive, Pf growth 48h 12µM, AMA1-RON2 inh inconclusive
CC(C(=O)N1CCCCC1)n1sc2ccccc2c1=O (centres undefined)	CHX counter 31, Shiga toxin inh 67
O=C(C1CCCO1)N1CCN(S(=O)(=O)c2ccc(Cl)cc2)CC1 (centres undefined)	none
CN(C)C(CNC(=O)c1ccc(NS(=O)(=O)c2ccc3[nH]c(=O)[nH]c3c2)cc1)c1ccccc1 (centres undefined)	Pf growth 48h inconclusive (no result: CHX counter, Shiga toxin inh)
O=C(N/N=C/c1cccc(O)c1)c1csc2ccccc12	CHX counter 48.7, Shiga toxin inh 87.1
CCN(CC)c1ccc(Nc2nc(N3CCOCC3)c3ccccc3n2)cc1	HCV inh 4.5µM, AMA1-RON2 inh 24µM (no result: Pf growth 96h)
O=C(CSc1ccccc1C(=O)O)NC1CCCCCCC1	none (no result: Pf growth 48h)
Cc1ccc(S(=O)(=O)N2CCC(C(=O)OCCOc3cccc(C)c3)CC2)cc1	none (no result: CHX counter, Shiga toxin inh)
O=c1cc(CSc2nc(NCc3ccccc3)c3ccccc3n2)nc2ccc(Cl)cn12	Pf growth 96h inconclusive
CCCC[n+]1ccn(-c2nc3ccccc3nc2[N-]S(=O)(=O)c2cccs2)c1	Pf growth 96h 5.86µM, Pf growth 48h inconclusive
Cc1cc(NC(=O)CN2C(=O)c3ccccc3C2=O)no1	none
O=C(N/N=C\c1cccc(Cl)c1)c1ccc(Cn2cccn2)o1	none
CCOC(=O)[C@]12CCCC=C1N(Cc1ccc(Cl)cc1Cl)C(=O)[C@H](CC(=O)N1CCSCC1)C2	none (no result: CHX counter, HCV inh, Pf growth 96h, Pf growth 48h, Shiga toxin inh)
COCCOC(=O)c1c(C)oc2ccc(OCc3ccccc3)cc12	none
O=C(c1cc2cc(F)ccc2[nH]1)N1CCC2(CC1)OCCO2	CHX counter 30, Pf growth 96h inconclusive, Pf growth 48h inconclusive, Shiga toxin inh 50
CC(=O)c1ccc(NC(=O)CSc2ccc3nnc(-c4cccnc4)n3n2)cc1	none
CCOC(=O)C1(CCc2ccccc2)CCN(C(=O)CN2CCOC2=O)CC1	CHX counter 21, Pf growth 96h 1.7µM
CCOc1ccccc1NC(=O)c1nnn(-c2ccc3c(c2)OCCO3)c1N	CHX counter 26, HCV inh inconclusive, Pf growth 96h inconclusive, Shiga toxin inh 64
O=C(Nc1ccccc1F)c1c[nH]c(=O)[nH]c1=O	none
CCOC(=O)C1CCCN(C(=O)c2ccc(Cl)cc2)C1 (centres undefined)	none
C=COCCNC(=S)N1CCOCCOCCN(C(=S)NCCOC=C)CCOCCOCC1	Pf growth 96h inconclusive, Pf growth 48h inconclusive
COc1cccc(C2c3c(-c4cc(Cl)c(C)cc4O)n[nH]c3C(=O)N2Cc2cccnc2)c1 (centres undefined)	HCV inh inconclusive, Pf growth 96h 6.57µM (no result: Pf growth 48h)
O=C(Cc1ccccc1[N+](=O)[O-])NCC(O)c1ccc2c(c1)OCO2 (centres undefined)	none (no result: CHX counter, Pf growth 96h, Pf growth 48h, Shiga toxin inh)
CCCN1CCc2c(sc(NC(=O)c3ccc(S(=O)(=O)N(C)c4ccccc4)cc3)c2C(N)=O)C1	HCV inh inconclusive, Pf growth 96h 9.3µM, Pf growth 48h 9.3µM
COc1cccc(C(=O)Nc2ncc3c(n2)CC(c2ccc(OC)cc2OC)CC3=O)c1 (centres undefined)	HCV inh inconclusive, Pf growth 48h inconclusive
CCn1nc(C(=O)NCC(c2cccs2)N2CCOCC2)c2ccccc2c1=O (centres undefined)	Pf growth 48h inconclusive
O=C(Nc1ccccc1NC(=O)c1csnn1)c1csnn1	none

Assay outcomes from PubChem.
